The panel holds about 83,000 compounds, 20% with a hit somewhere; the sample as a whole holds those more often.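 The test compound was applied at a single concentration to cells in 96-well plates for 48 hours, and percent growth was recorded.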 The source made the active and inactive calls.

The test system of this assay is T-47D breast. Briefly: NCI-60 one-dose screen, 48 h (100 = growth as untreated, 0 = no growth, -100 = all killed). The settings on record: 10 µM unless noted. The protocol:
Growth inhibition of the T-47D human tumor cell line is measured as a screen for anti-cancer activity. Cells are grown in 96 well plates and exposed to the test compound for 48 hours. Compounds are tested at a single concentration, which is 10^-5 M for most compounds. The reported endpoint is percent growth (GI% or GIPRCNT), where numbers from 0 - 100% represent growth inhibition, and numbers from -100% - 0 represent cell death. For example, a value of 40 represents 60% growth inhibition. A value of 0 means no net growth occurred over the course of the experiment. A value of -40 indicates 40% of cells at the beginning of the experiment died by the end of the experiment. A value of -100 means all cells are dead at the end of the experiment.
NCI-60 Human Tumor Cell Lines Screen was performed using the standard one-dose NCI protocol, which is described in more detail at https://dtp.cancer.gov/discovery_development/nci-60/default.htm.
Compounds with GIPRCNT values below 10 were considered active. Activity score was based on GIPRCNT using the following formula: […]
Score is 0 for GIPRCNT values of 100 or above, 50 for GIPRCNT values of 0, and 100 for GIPRCNT values of -100.
For the compound `O=C(C(Br)C(Br)c1ccccc1)C(Br)C(Br)c1ccccc1` (stereo not given), the growth was -30.6% (active).

On to `CCCN(CCC)CC(O)COc1ccccc1C(=O)Nc1ccccc1` (stereo not given), for which the growth is 97.1% (inactive).

With `CN(CCO)c1ccc(N2Cc3ccccc3OC3=C2C(=O)c2c(O)ccc(O)c2C3=O)cn1`, the growth was -42.7% (active).

In the case of `CC(C)CC(NC(=O)C(CCCN=C(N)N)NC(=O)OCc1ccccc1)C(=O)NC(CNC(=O)/C=C/c1ccccc1)C(C)C` (stereo not given), the growth was 96.2% (inactive).

For the compound `CCN(CC)CCNc1c(C)cc(CO)c(Cl)c1C`, the growth is 112% (inactive).

Regarding `Cn1c(=O)c2c3c(oc2c2ccccc21)C(=O)c1ccccc1C3=O`, the growth is 9.7% (active).

As for `COc1ccc(C2CC(c3ccc(Nc4ccnc5cc(Cl)ccc45)cc3)=NN2c2ccccc2)cc1` (stereo not given), the growth was 92.9% (inactive).

Consider `O=C1/C(=C\c2cccn2Cc2ccc(F)cc2)c2ccccc2N1c1c(Cl)cccc1Cl`, for which the growth was 19% (inactive).

Regarding `O=C(O)c1ccccc1N=Cc1ccccc1`, the growth was 101% (inactive).

`COc1cc(Nc2ccnc3ccc(Br)cc23)cc(OC)c1OC`: the growth was 40.9% (inactive).

`O=C(Nc1ccc(Oc2ccc(Nc3nc4ccccc4s3)cc2)cc1)Nc1ccc(Cl)c(C(F)(F)F)c1`: the growth was 3.71% (active).

In the case of `O=C(C=P(c1ccccc1)(c1ccccc1)c1ccccc1)CCl`, the growth is -73.8% (active).

`Cc1ccc(NC(=O)Cn2nncc2CN2C(=O)CSC2=O)cc1C`: the growth is 98.7% (inactive).

As to `N=C(N)c1ccc(-c2ccc(-c3cc(Cl)cc(Cl)c3)o2)nc1`, the growth was -66.1% (active).

Turning to `C/C(=N\NC(=S)Nc1ccccc1)c1ccccn1`, the growth is 28.7% (inactive).

Take `CCOC(CN1CCN(CC(C)C(=O)c2ccccc2)CC1)c1ccccc1` (stereo not given): the growth is 92.8% (inactive).

As for `CCCCN(CCCC)CCC(O)c1cc2ccc(C(F)(F)F)cc2c2cc(C(F)(F)F)ccc12` (stereo not given), the growth is 52.1% (inactive).

Consider `CCCCCCCCCCCCCCCCCC1=NC(C)(C)CN1C(C)(C)CO`, for which the growth is -19.5% (active).

For the compound `COc1ccc(C(=O)/C=C/c2cn(-c3ccccc3)nc2-c2cccc(Nc3ccnc4cc(Cl)ccc34)c2)cc1`, the growth was 97.1% (inactive).

On to `Clc1ccc(Nc2ncnc3c2sc2ncccc23)c(Cl)c1`, for which the growth is 36.7% (inactive).

In the case of `CCCCn1c(C)nc2ccc(Nc3nc(Cl)nc4nc[nH]c34)cc21`, the growth is 33.9% (inactive).

Take `O=c1[nH]c2ccccc2n2cc3cccnc3c12`: the growth was 81% (inactive).

Consider `COc1ccc(/C(=C\c2ccc3c(c2)OCO3)C(=O)Nc2nc3ccc(F)cc3s2)cc1OC`, for which the growth is 101% (inactive).

On to `COc1ccc(-c2oc(=O)ccc2-c2cc(OC)c(OC)c(OC)c2)cc1F`, for which the growth was 104% (inactive).

On to `COc1ccc(/C=C/C(=O)c2ccc(NC(=O)CSc3nnc(-c4ccc(OC)cc4)n3-c3ccccc3)cc2)cc1`, for which the growth was 92.9% (inactive).

As for `CCCCC(CCc1ccccn1)C(=O)c1ccccc1` (stereo not given), the growth was 100% (inactive).

`CCn1c(CN2CCN(Cc3ccccc3)CC2)nc2cc(NC(=O)c3cccs3)ccc21`: the growth is -62.5% (active).

In the case of `CCN(CC)Cc1cc(Nc2ccnc3cc(Cl)ccc23)cc(-c2ccc(Cl)cc2)c1O`, the growth is 50.9% (inactive).

With `O=C(CS)OCC(COC(=O)CS)(COC(=O)CS)COC(=O)CS`, the growth is 89.1% (inactive).

Take `CN1CCN(Cc2ccc(NC(=O)c3cncc(C#Cc4cnc5cccnn45)c3)cc2C(F)(F)F)CC1`: the growth is 30.7% (inactive).

As to `O=C(O)c1cn(-c2ccccc2)nc1-c1ccc(O)cc1`, the growth was 101% (inactive).

Regarding `Oc1ccc(CCCCCCc2ccc(O)cc2)cc1`, the growth is 65% (inactive).

`CC(=O)c1ccc(Nc2nc(Cl)nc(Oc3c(Cl)cccc3Cl)n2)cc1`: the growth is 79.8% (inactive).

Consider `Cc1ccc(NC(=O)c2[nH]c(SCCN(C)C)nc2-c2ccc(F)cc2)cc1Nc1ccc2ncn(C)c(=O)c2c1`, for which the growth was 76.8% (inactive).

As for `COc1cccc(Cn2c(-c3nonc3NC(C)=O)nc3ccccc32)c1`, the growth is 42.3% (inactive).

In the case of `CCN(CC)CCCCCCCNc1cc(OC)cc2c(C)ccnc12`, the growth is 53.6% (inactive).

As to `O=C(Nc1ccc(Oc2ccc(NC(=O)Nc3ccccc3Cl)cc2)cc1)Nc1ccccc1Cl`, the growth was 45.3% (inactive).

With `Nc1nonc1-c1nc2ccccc2n1Cc1ccc(F)cc1`, the growth was 61.3% (inactive).

Take `COc1ccc(/C(=C\c2cc(OC)c(OC)c(OC)c2)C(=O)N2CCNCC2)cc1`: the growth is 82.8% (inactive).

As for `O=C1C(Cl)=C(N/N=c2/[nH][nH]/c(=N/NC3=C(Cl)C(=O)c4ccccc4C3=O)c3ccccc23)C(=O)c2ccccc21`, the growth was 15.3% (inactive).
